Our source for the PBM binding z-score values is the supplement of paper PMC6555819.

The subject of the experiment is VDR:RXRa (NR concentration 270 nM, RXRa partner concentration 90 nM). In words: PBM binding z-score (relative to random genomic background probes); higher = stronger binding; sequences stand for … in GC…GCGATTGACAGCGTAGAATGAAGG
Here is the method: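 Protein-binding microarray (Agilent 4x180K custom design, double-stranded 60-nt probes: 5' GC cap, 34-nt variable region, 24-nt constant primer region; full probe sequence given). Purified or IVT nuclear receptor:RXRα heterodimers (3:1 NR:RXRα, mostly 270:90 nM) or homodimers were incubated for 1 h in PBS with 2% milk and no ligand, then detected with Alexa488 antibodies. Fluorescence from o1-orientation probes (~5 replicates averaged) was converted to z-scores against 500 random hg19 background probes. Variable regions are seed direct-repeat (DR0–DR5) sites, all their single-nucleotide variants and half-site ablations.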
For CCAGACAGGTGTAAGGTAACTCAGTCTGGTACGC, the PBM binding z-score is 0.0147.
Under CATACAGGGTCAGCTAGGCTAGAGTAGGGACGGC stands 3.
Under CGTAAAAGTTCAACTAAGGTAACGTAAAGCACGC stands 4.33; under CGAACTAGGTCATCCAGGGCAGTGAATACATTGA, 5.26.
Sequence TCTATAAGTTGAAGGGCAACCGACGAGTCCGTTT had a PBM binding z-score of 1.07.
The figure for GCTGCTAGGTCAACTGATGGTCAGCGAAAGCTCG is 1.73.
Under ATATCTAGGTAAGACTCAGTTCAGTGAAGAACGC stands 0.941; under CCTTACGGGTCACTGACAGGTTATAGGATTTGGA, 3.77; under TAGCCTAGGTCATGCGCCAGTATACCACGCGAAC, 2.01.
The figure for CCTCGGAGGACAAAAGGTCAGAGCTGTCCGCTTT is 3.17; for CATACAGCGTCAGCTAGGCCAGAGTAGGGACGGC it is -0.851; for GCGTACGGGTCAAAGGTTATAGCATGAATAGAAT it is 5.59.
Sequence CCTTACGGGTCACGCGGTTATAGCACGACGAGCG had a PBM binding z-score of 4.4.
Under CGAACTAGGTCATTGACACGACAGTGAATAGTAA stands 2.01; under CGAACTAGGTCATTAACAGGACAGTGAATAGTAA, 1.77.
For the sequence ATATGTAGGTAATCGGGTCATTCAGTTTGCGCAT, the PBM binding z-score was 4.7.
The figure for CGTCCAAGGTCAGACAGGTCAGTGAATGCCGAGT is 5.82.
TAGCTTAGGTCATGGGCCAGTATACCACGCGAAC registered a PBM binding z-score of 2.15.
Under CGTCCAAGGTCAAAGTCAGTGAAAGAGACTCGAA stands 3.77.
In the case of AGAATGAGGTTATTATGATCAGGGAATTGCGGTC, the PBM binding z-score turned out to be 1.65.
For the sequence TATACAGGGTCAAAGGCCAGTGTACGAATGTCGA, the PBM binding z-score was 4.84.
The figure for CAAACTAGGTCAAGAGGTCAAAGTCCGCTTCCCG is 6.26; for TCTCGGAGGACACGAAGGTCGGAGCTTTCCAGAG it is 0.528; for CGAACTAGGTCATTGACAGGACGGTGAATAGTAA it is 1.62.
The figure for CCTGCTAGGGCAATGGTCAGCTAAAGCAGCTCGC is -0.874; for CGTCAAAGTTCAACTAGGGTAACGTAAAGCACGC it is 5.28; for TCCAGCAGGCCAGAGGGTCACTCAAGAGGTACGG it is 1.34.
Consider TCTGCTAGGTCAGTTGGACAGCTAACGAGCTGCC, for which the PBM binding z-score was -0.155.
The figure for AATATTAGTTGAGACGAGGGCAACCGATAGGTTG is 1.01; for ACTAGCAGGCCCAGTTTGGGTCACTCAAACAAAG it is -0.198; for CAAACTAGGTCAAAGGACAAAGTCGAGCCAACCA it is 1.96.
The figure for TCTATTAGTTGATTAGGGGAACCGAAACAGCGGA is 0.739; for GCTGCTAAGTCAACTGATGGTCAGCTAAAGCTCG it is -0.619.
Consider GCTGCTAGGTCTACTGATGGTCAGCTAAAGCTCG, for which the PBM binding z-score is -0.746.
The figure for CCTCCTGGGCCATCAGGTCATTGATATCAACGTT is 1.76.
As to ATATGTAGATTAAGGGTCATTCAGGTTGGTTCGC, the PBM binding z-score was 5.22.
As for CCTAGTAGGTCAAGGTCACACACGCTATAGGTAC, the PBM binding z-score is 5.04.
Under CGAACTAGGTCATGGACAGTGAATCTCCGCACGC stands 1.64; under TAGCCTAGGACATTGGGCCAGTATAGTACGCATC, -0.544.
Sequence TCTTATAGGTAAAAGGTGAAAGTCGGTGTGGTAA registered a PBM binding z-score of 1.66.
